High-throughput results: PubChem BioAssay, Center for Chemical Genomics, University of Michigan
The entries come from a sample that favours hits as a whole.
Dicer inh – inhibitors of human Dicer processing of pre-microRNA; cat-ELCCA pre-miR-21 Dicer processing, chemiluminescence; hits give high values; z-score at 25 µM; 47,000 compounds, 6% hits; AID 1347074; in the data active = z-score above about 3, passing the limit was not always enough;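 also: higher signal means more uncleaved substrate so more Dicer inhibition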
Numbers stand for hits.

For COc1ccc(NS(=O)(=O)c2ccc3c(c2)OCCO3)c(OC)c1 the results were Dicer inh inactive.
For Cc1cc(C(C)(C)C)ccc1NC(=O)CCC(=O)O the results were Dicer inh inactive.
Screening Cc1ccc2nc(-c3cc4ccccc4o3)oc(=O)c2c1 returned Dicer inh inactive.
CCOC(=O)C1=C(C)N2CCCN=C2S1 was read as Dicer inh 3.3.
`O=C(CSc1ncccn1)c1ccc(O)c(O)c1` gave Dicer inh 4.19.
COc1ccc(C2CC(=O)C3=C(C2)NC(C)=C(C(=O)OCC(C)C)C3c2ccc3c(c2)OCO3)cc1 (configuration not stated) was read as Dicer inh inactive.
Screening CC(=O)Oc1ccc2oc3c(c2c1)C(=O)CCC3 returned Dicer inh 4.75.
O=C(c1ccncc1)N(c1ccc2oc(=O)sc2c1)S(=O)(=O)c1ccc(F)cc1 was read as Dicer inh 3.2.
Cn1c(=O)[nH]c(=O)c2c1nc(NCc1ccco1)n2Cc1ccc(F)cc1 was read as Dicer inh inactive.
For O=C(O)c1cc2c(ccc3ccccc32)o1 the results were Dicer inh inactive.
`Cc1ccnc(Nc2nc(-c3ccc(F)cc3)cs2)c1` gave Dicer inh inactive.
COc1ccc(CCNC(=O)C(Sc2ccccc2N)c2ccccc2)cc1OC (configuration not stated) was read as Dicer inh inactive.
CC1=CC(C)(C)N(C(=O)Nc2ccccc2)c2cc(C)c(C)cc21 was read as Dicer inh inactive.
COc1cccc(CNCc2ccc3c(c2)OCO3)c1OC was read as Dicer inh inactive.
`CCc1ccccc1N1C(=O)C2C3c4ccccc4C(CO)(c4ccccc43)C2C1=O` (configuration not stated) gave Dicer inh inactive.
`Cc1c(Cc2ccccc2)c(-n2ccnc2)n2c(nc3ccccc32)c1C#N` gave Dicer inh inactive.
Screening CCC(C)N1C(=O)N(C)C2NC(=O)NC21 (configuration not stated) returned Dicer inh inactive.
Screening Cc1cc(Br)ccc1NCN1C(=O)c2ccccc2C1=O returned Dicer inh inactive.
O=C(Nc1ccc(Br)cc1)c1cc2n(n1)C(C(F)(F)F)CC(c1cccs1)N2 (configuration not stated) was read as Dicer inh inactive.
`CCOC(=O)c1cnc(-c2cccs2)nc1Nc1cccc(C(F)(F)F)c1` gave Dicer inh inactive.
Screening CC1=C(C(=O)OCCc2ccccc2)C(c2ccccc2F)C2=C(CC(C)(C)CC2=O)N1 (configuration not stated) returned Dicer inh inactive.
`CCOC(=O)Oc1ccc2c(=O)c(Oc3ccc(C(C)(C)C)cc3)coc2c1` gave Dicer inh inactive.
`COc1ccccc1C1C(C#N)=C2N=C(N)c3ccccc3N2C2=C1C(=O)CC(C)(C)C2` (configuration not stated) gave Dicer inh 5.
For Clc1ccc(-c2cn3c(n2)COc2ccccc2-3)cc1 the results were Dicer inh inactive.
COc1ccc(C2Nc3ccc4ncccc4c3C3=C2C(=O)CC(C)(C)C3)cc1 (configuration not stated) was read as Dicer inh inactive.
Screening O=C(CSc1n[nH]c(-c2ccccc2Cl)n1)c1ccc(O)c(O)c1 returned Dicer inh 4.89.
Screening N#C/C(=C\Nc1cc(C(F)(F)F)cc(C(F)(F)F)c1)S(=O)(=O)c1ccccn1 returned Dicer inh inactive.
Screening Cc1cc(C(=O)O)nc2ccccc12 returned Dicer inh inactive.
Cc1ccc(C2N[C@@H](C(=O)O)C(C)(C)S2)cc1 (some centres not stated) was read as Dicer inh inactive.
COc1cccc(NC(=O)Nc2nnc(COc3ccc(F)cc3)s2)c1 was read as Dicer inh 4.42.
COc1ccc(CCN2CSC(=S)N(CCc3ccc(OC)c(OC)c3)C2)cc1OC was read as Dicer inh inactive.
`Cc1ccc(C)c(S(=O)(=O)Nc2cc(Cl)c3oc(=O)sc3c2)c1` gave Dicer inh 11.8.
Screening O=[N+]([O-])c1ccc(Oc2c(Cl)cccc2Cl)cc1 returned Dicer inh inactive.
Screening CCOC(=O)Cc1nnc(NC(=O)Nc2ccccc2)s1 returned Dicer inh inactive.
OCCNc1ncnc2c1c(-c1ccccc1)c(-c1ccccc1)n2Cc1ccco1 was read as Dicer inh 5.89.
`Cc1onc(C(=O)NNC(=O)Nc2ccc(Cl)cc2)c1-c1csc(-c2ccccc2)n1` gave Dicer inh inactive.
For Cc1cccc2c1N(C(=S)Nc1ccccc1Cl)CCC2 the results were Dicer inh inactive.
`Cc1ccc(N2N=C(N)CC2=O)cc1` gave Dicer inh inactive.
`Cc1ccccc1/C=N/N=C/c1ccccc1C` gave Dicer inh inactive.
CCC(=O)Oc1ccc2c(=O)c(Oc3ccccc3Br)coc2c1 was read as Dicer inh 4.29.
COC(=O)c1cscc1NC(=O)c1nccnc1C(=O)O was read as Dicer inh inactive.
Screening O=C(CCSc1cccs1)Nc1ccc(Cl)cc1 returned Dicer inh inactive.
COc1ccc(C2C(C(=O)OCC(C)C)=C(C)NC3=C2C(=O)CC(c2ccccc2)C3)c(OC)c1 (configuration not stated) was read as Dicer inh inactive.
For CC(CC(=O)O)CC(=O)Nc1ccccn1 (configuration not stated) the results were Dicer inh inactive.
Screening CC1=NC(=O)CN1c1ccc(N)cc1 returned Dicer inh 4.02.
For CCCCc1ccc(N2CCn3c2nc2c3c(=O)n(CC(=O)O)c(=O)n2C)cc1 the results were Dicer inh inactive.
Cc1ccc(-c2nc(/N=C/N(C)C)sc2C)cc1Cl was read as Dicer inh inactive.
`Cn1[nH]c(=O)cc1C(=O)N/N=C/c1ccccc1` gave Dicer inh 3.1.
Screening O=C(Nc1ncccn1)c1ccc(Cl)cc1 returned Dicer inh inactive.
Screening O=C1NCCN=C(c2ccccc2)c2ccccc21 returned Dicer inh inactive.
`O=C1CC(NCC2CCCO2)C(=O)N1c1ccc(F)cc1` (configuration not stated) gave Dicer inh inactive.
Cc1cc(C)c2c(N)c(C(=O)NNC(=S)NCc3ccccc3)sc2n1 was read as Dicer inh 3.05.
`CCc1cc(C(=O)c2ccc(OC)cc2)c(NC(=O)Nc2ccc(F)cc2)s1` gave Dicer inh inactive.
For CCOC(=O)c1c(NC(=O)CC)sc2c1CCC2 the results were Dicer inh inactive.
`S=C(NCc1ccccc1Cl)Nc1cc(Cl)c(Cl)cc1Cl` gave Dicer inh inactive.
For CN(C)C(=S)SCC(=O)c1ccc(Cl)cc1 the results were Dicer inh 4.88.
`O=C(c1c(F)cccc1Cl)n1c2ccc(F)cc2c2nc3ccccc3nc21` gave Dicer inh inactive.
Cn1c2c(c3ccccc31)/C(=N/OC(=O)c1ccc(C(C)(C)C)cc1)CCC2 was read as Dicer inh inactive.
Screening O=C(O)c1cc(-c2ccccn2)nc2ccccc12 returned Dicer inh inactive.
